The nature of assay [1]: qHTS Assay for Identification of Small Molecule Antagonists for NFkB Signaling Pathway (AID 895; active = well fitted inhibition curve with a large enough effect in the signal ratio, with a control signal flat, not every such curve was filed as active; the % refers to the signal ratio; also: potency is read from the fitted curve at half-maximal effect). Summed up: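 NFkB-bla ME-180 cervical carcinoma cells with beta-lactamase reporter under NFkB response element; compounds added, then TNF alpha at 10 pM final (EC50), 5 h at 37 C. LiveBLAzer substrate 2 h, room temperature; emission 460/530 nm at 405 nm excitation.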
For orientation: qHTS replaces the single test concentration by a dilution series.

Assay [2] has as its target Cytochrome P450 2C19 (Homo sapiens) (UniProt P33261). Briefly: qHTS Assay for Inhibitors and Substrates of Cytochrome P450 2C19 (AID 899). Also: nearly all actives have a fitted effect of over 60% in size. In short, it runs like this:
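Human CYP2C19 (5nM) with Luciferin-H EGE at 10uM (its KM) in 50mM KPO4 was preincubated with compound for 10 min at 37C. NADPH regeneration started a 60 min 37C reaction. Luciferin was read by luminescence, normalized to 57uM ketoconazole.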

Assay [3] can be described thus: qHTS Assay for Identification of Small Molecule Agonists for Thrombopoietin (TPO) Signaling Pathway (AID 917). Also: potency is read from the fitted curve at half-maximal effect. In short, it runs like this: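 Murine Ba/F3 cells expressing human TPO receptor and GPIIb-promoter luciferase, IL-3-starved overnight, given compound plus TPO at 26 pM (EC50). After 24 h at 37 C, 5% CO2, luminescence read.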
Assay [4] concerns the target Muscarinic acetylcholine receptor M1 (Rattus norvegicus) (UniProt P08482). Put plainly: qHTS Assay for Antagonists of Acetylcholine Muscarinic M1 Receptor: Kinetic Measurement of Intracellular Calcium Response (AID 943). Also: series mostly up to about 35 µM; nearly all actives have a fitted effect of over 75% in size. In short, it runs like this:
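CHO cells expressing rat M1 receptor, Fluo-4 loaded, preincubated 10 min with compound, then stimulated with EC80 carbachol (100 nM final). Kinetic calcium fluorescence over 4 min; response taken as peak over basal signal.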

Assay [5] deals with Pyruvate kinase (Leishmania mexicana) (UniProt Q27686). Briefly: qHTS Validation Assay for Inhibitors of Leishmania Mexicana Pyruvate Kinase (AID 945). Also: potency is read from the fitted curve at half-maximal effect. Summed up: (§1)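 An endpoint luciferase assay: 0.2 nM LmPYK E451W turns over 0.5 mM PEP with 0.1 mM ADP for 1 h at room temperature, pH 7.2, before PKLight addition. Values are normalized to DMSO-only wells.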
The target of assay [6] is Pyruvate kinase PKM (Homo sapiens) (UniProt P14618). Put plainly: qHTS Assay for Activators of Human Muscle Pyruvate Kinase (AID 954; active = well fitted curve in the direction sought with a large enough effect, not every such curve was filed as active). In short, it runs like this: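 Enzyme was run at intermediate activity so both inhibitors and activators could be detected. ATP formed from ADP and PEP by 0.1 nM human PKM2 during a 1 h room-temperature incubation was quantified by coupled luciferase luminescence.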

Assay [7] addresses Pyruvate kinase (Leishmania mexicana) (UniProt Q27686). Put plainly: qHTS Validation Assay for Activators of Leishmania Mexicana Pyruvate Kinase (AID 959). In short, it runs like this:
as §1

The target of assay [8] is Muscarinic acetylcholine receptor M1 (Rattus norvegicus) (UniProt P08482). Briefly: qHTS Assay for Antagonists of Acetylcholine Muscarinic M1 Receptor: Measurement of IP-One Response (AID 944). Also: nearly all actives have a fitted effect of over 75% in size. In short, it runs like this: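 CHO cells stably expressing rat M1, pretreated 10 min with compound, then stimulated 30 min with carbachol at EC80 (200 nM) in LiCl-containing buffer pH 7.4; IP1 accumulation read by HTRF competition (665/620 nm).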

A short description of assay [9]: Confirmation and Secondary Assay for Modulators of Hemoglobin Beta Chain Splicing at IVS2 705 locus (AID 930).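 Also: HeLa cells stably expressing the EGFP-705 splicing reporter; GFP fluorescence per well restored by corrected splicing of the IVS2-705 intron in EGFP; series mostly up to about 46 µM.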 Summed up: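 Per-well GFP, captured at 1 x 8 µm resolution with 488 nm excitation, served as the read-out for HeLa EGFP-705 cells incubated 2 days with test compound versus DMSO.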
The target of assay [10] is Pyruvate kinase PKM (Homo sapiens) (UniProt P14618). Put plainly: qHTS Assay for Inhibitors of Human Muscle Pyruvate Kinase (AID 958). In short, it runs like this:
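Luminescence from a luciferase ATP-detection/stop reagent reported PKM2 activity. Reactions contained 0.1 nM purified human enzyme, 0.5 mM PEP, 0.1 mM ADP and 7 mM MgCl2 at pH 7.2, run 1 h at RT.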

Inconclusive results are not listed. Activity calls are given as the source filed them. Unless noted, calls follow the shape of the dose curve; as a rule, active = well fitted curve in the direction sought with a large enough effect; inconclusive = small, poorly fitted or top-dose-only effect, or another doubt; inactive = no such curve, though single readings can be large; an effect the other way counts as inactive or inconclusive.

Chain of Cytochrome P450 2C19 (Homo sapiens) (P33261 whole entry, looked up): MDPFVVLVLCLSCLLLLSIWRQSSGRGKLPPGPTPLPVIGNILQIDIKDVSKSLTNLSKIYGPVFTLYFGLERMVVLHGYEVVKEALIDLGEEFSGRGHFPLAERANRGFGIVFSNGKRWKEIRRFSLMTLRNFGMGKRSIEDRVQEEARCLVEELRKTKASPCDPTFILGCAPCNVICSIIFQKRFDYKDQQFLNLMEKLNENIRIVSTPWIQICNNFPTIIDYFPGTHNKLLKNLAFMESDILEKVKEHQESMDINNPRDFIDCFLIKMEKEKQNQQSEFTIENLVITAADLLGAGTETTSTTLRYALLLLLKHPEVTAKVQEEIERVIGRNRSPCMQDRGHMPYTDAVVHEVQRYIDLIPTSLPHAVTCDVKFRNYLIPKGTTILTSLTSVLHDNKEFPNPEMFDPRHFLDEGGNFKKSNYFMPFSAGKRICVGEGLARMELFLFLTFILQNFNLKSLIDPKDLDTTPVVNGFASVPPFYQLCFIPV
Chain of Pyruvate kinase (Leishmania mexicana) (Q27686 2-499 E452W): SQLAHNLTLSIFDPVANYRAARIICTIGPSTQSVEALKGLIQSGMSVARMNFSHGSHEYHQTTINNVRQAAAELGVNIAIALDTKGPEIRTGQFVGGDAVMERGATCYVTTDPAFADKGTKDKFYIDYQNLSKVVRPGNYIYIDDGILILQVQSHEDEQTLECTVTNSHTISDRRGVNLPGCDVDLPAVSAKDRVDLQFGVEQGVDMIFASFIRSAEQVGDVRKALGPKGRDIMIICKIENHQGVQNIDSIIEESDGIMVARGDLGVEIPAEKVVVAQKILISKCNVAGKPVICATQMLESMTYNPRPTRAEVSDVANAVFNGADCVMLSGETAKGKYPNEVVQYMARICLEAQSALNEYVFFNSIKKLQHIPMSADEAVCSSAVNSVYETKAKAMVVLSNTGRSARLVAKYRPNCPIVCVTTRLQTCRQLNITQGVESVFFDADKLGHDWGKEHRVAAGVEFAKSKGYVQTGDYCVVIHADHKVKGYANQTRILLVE
Chain of Pyruvate kinase PKM (Homo sapiens) (P14618 whole entry, looked up): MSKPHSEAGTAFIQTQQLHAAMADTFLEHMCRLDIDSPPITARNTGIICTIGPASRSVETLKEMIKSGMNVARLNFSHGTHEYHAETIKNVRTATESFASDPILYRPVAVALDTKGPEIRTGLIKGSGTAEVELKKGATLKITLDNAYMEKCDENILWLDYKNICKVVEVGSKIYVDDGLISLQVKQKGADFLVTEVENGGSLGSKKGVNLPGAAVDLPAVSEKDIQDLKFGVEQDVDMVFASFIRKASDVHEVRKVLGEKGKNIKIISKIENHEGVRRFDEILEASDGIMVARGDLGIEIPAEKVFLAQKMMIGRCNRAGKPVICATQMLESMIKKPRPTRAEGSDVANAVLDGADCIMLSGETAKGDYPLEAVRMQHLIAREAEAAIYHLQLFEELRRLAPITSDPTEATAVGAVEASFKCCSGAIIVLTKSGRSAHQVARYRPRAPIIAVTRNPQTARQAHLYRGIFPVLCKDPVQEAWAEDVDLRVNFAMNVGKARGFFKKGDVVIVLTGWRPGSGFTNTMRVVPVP
Chain of Muscarinic acetylcholine receptor M1 (Rattus norvegicus) (P08482 whole entry, looked up): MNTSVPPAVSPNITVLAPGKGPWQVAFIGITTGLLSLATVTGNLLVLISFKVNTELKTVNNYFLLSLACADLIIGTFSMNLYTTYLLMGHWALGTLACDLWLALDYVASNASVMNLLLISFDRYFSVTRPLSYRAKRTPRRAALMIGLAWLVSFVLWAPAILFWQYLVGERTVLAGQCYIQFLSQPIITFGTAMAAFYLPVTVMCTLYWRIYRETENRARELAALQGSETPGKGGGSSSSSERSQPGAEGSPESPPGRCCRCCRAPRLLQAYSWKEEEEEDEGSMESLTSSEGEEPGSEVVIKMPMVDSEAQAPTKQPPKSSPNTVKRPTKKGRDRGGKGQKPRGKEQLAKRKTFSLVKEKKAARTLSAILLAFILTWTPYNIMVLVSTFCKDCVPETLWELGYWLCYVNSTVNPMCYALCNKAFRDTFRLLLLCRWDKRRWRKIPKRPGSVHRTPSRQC

With `Cc1nc(N=Nc2ccc(C(=O)O)cc2)c(COP(=O)(O)O)c(C=O)c1O`, the Potency entry in assay [1], in [2], in assay [3], in assay [4] and in [5] was “inactive” throughout. The call in [6] was inactive. In addition, the Potency in assay [7] was 5.01 µM (active).
For `CN[C@H](CC(=O)O)C(=O)O`, the Potency result in [1], in assay [2], in assay [3] and in assay [5] was “inactive” throughout. The outcome in [6] was inactive.
In the case of `N=C(N)c1ccccc1`, the Potency result in assay [1], in [3], in [4], in assay [8] and in [5] was “inactive” each time. Besides, the result in assay [6] was inactive.
As to `CC[N+](CC)(CC)CC(=O)Nc1c(C)cccc1C`, the Potency result in [1], in [3] and in assay [5] was “inactive” each time. Moreover, in assay [6], the result was inactive.
Take `N#Cc1cc2nc(O)c(O)nc2cc1[N+](=O)[O-]`: the Potency entry in [1], in assay [3], in assay [4] and in assay [5] was “inactive” throughout. Besides, the molecule was called inactive in assay [6]. For the same molecule, in assay [7], the Potency is 25.1 µM (active).
Take `O=c1[nH]ccc2c(O)cccc12`: the Potency entry in [1], in [3] and in assay [4] was “inactive” each time. For the same molecule, in assay [6], the molecule was classed as inactive.
For the molecule `Oc1cc(O)c2c(c1)O[C@H](c1ccc(O)c(O)c1)[C@@H](O)C2`, in assay [2], the Potency result is “inactive”.
For `COc1cc2c(CCNC(C)=O)c[nH]c2cc1O`, the Potency result in [1], in assay [3], in [4] and in assay [5] was “inactive” in each case. Further, in assay [6], the call was inactive.
For the molecule `N#CC(C#N)=C(N)/C(C#N)=C/c1ccc(O)cc1`, the Potency result in [1], in assay [3] and in [4] was “inactive” each time. The call in assay [6] was inactive.
Take `N[C@H](C(=O)O)[C@H](O)C(=O)O`: the Potency result in [1], in assay [3], in assay [4] and in assay [5] was “inactive” throughout. Also, the result in assay [6] was inactive.
Turning to `Nc1ccc(-c2nc3ccc(-c4nc5ccc(N)cc5[nH]4)cc3[nH]2)cc1`, in assay [1], the Potency was 1.12 µM (active). The Potency entry in assay [3] and in assay [7] was “inactive” in each case. Besides, in assay [6], the outcome was inactive.
Consider `CN(C)S(=O)(=O)c1ccc2c(c1)/C(=C/c1cc3c([nH]1)CCCC3)C(=O)N2`, for which the Potency in [1] is 1.58 µM (active). Besides, the Potency result in assay [3], in assay [4] and in [5] was “inactive” in each case. Further, the result in assay [6] was inactive.
Take `O=C(O)C1CCNCC1`: the Potency result in assay [1] and in [3] was “inactive” each time. Also, the outcome in [6] was inactive.
On to `O=C1Nc2ccc(I)cc2/C1=C/c1cc(Br)c(O)c(Br)c1`, for which the Potency in [1] is 8.91 µM (active). The Potency result in [3], in [4] and in assay [5] was “inactive” each time. In [6], the call was inactive.
Take `CCN(c1nc(N)c(C(=O)N=C(N)N)nc1Cl)C(C)C`: the Potency result in [1], in [8] and in assay [5] was “inactive” each time. The outcome in [6] was inactive.
As for `COc1ccc(CCN(C)CCc2ccc(OC)c(OC)c2)cc1OC`, the Potency result in [1], in [3] and in assay [5] was “inactive” in each case. For the same molecule, in assay [6], the call was inactive.
Regarding `Cc1nc(N=Nc2cc(S(=O)(=O)O)c3cc([N+](=O)[O-])cc(S(=O)(=O)O)c3c2)c(COP(=O)(O)O)c(C=O)c1O`, the Potency entry in [1] and in [5] was “inactive” each time. Besides, the molecule was called inactive in assay [6].
As to `O=C(O)c1cc(=O)cc(C(=O)O)[nH]1`, in assay [1], the Potency was 3.55 µM (active). The Potency entry in assay [3] and in [5] was “inactive” in each case. Further, the outcome in assay [6] was inactive.
For the molecule `O=C(O)C1=CCCN(CCON=C(c2ccccc2)c2ccccc2)C1`, the Potency result in [1], in assay [3] and in [5] was “inactive” in each case. Besides, the call in [6] was inactive.
As to `COc1ccccc1N1CCN(CCCNc2c(C)c(=O)n(C)c(=O)n2C)CC1`, the Potency result in assay [1] and in assay [3] was “inactive” in each case. For the same molecule, the outcome in assay [6] was inactive.
As for `c1ccc2nc(C3=NCCN3)ccc2c1`, the Potency entry in assay [1], in [3] and in [5] was “inactive” each time. Further, the call in assay [6] was inactive.
`C[N+](C)(C)CC=O`: the Potency entry in assay [1], in [3], in assay [8] and in assay [5] was “inactive” in each case. Further, the call in assay [6] was inactive.
Take `CCCCCCCCCCCCCCSCC(=O)O`: the Potency result in assay [1] and in [3] was “inactive” each time. The call in assay [6] was inactive.
Turning to `O=C(O)C1=CC(=C(c2ccc(O)c(C(=O)O)c2)c2ccc(O)c(C(=O)O)c2)C=CC1=O`, the Potency entry in [1], in assay [4], in assay [5] and in assay [10] was “inactive” throughout. Further, the molecule was called inactive in [9].
Consider `CCC(=O)N1CCN(C(=O)c2ccccc2)CC1`, for which the Potency entry in assay [1], in assay [3] and in assay [4] was “inactive” in each case. The molecule was called inactive in assay [6].
For the molecule `CCN(CC)CCOC(=O)c1cc(Cl)c(N)cc1OC`, the Potency result in [1], in assay [3], in [8] and in assay [5] was “inactive” each time. Besides, the molecule was classed as inactive in assay [6].
On to `O=C(c1ccc2c(c1)OCCO2)N1CCCCC1`, for which the Potency entry in assay [2] is “inactive”.
Regarding `O=C1NC(=O)c2cc(Nc3ccccc3)c(Nc3ccccc3)cc21`, the Potency in assay [1] was 10 µM (active). In assay [8], the Potency entry was “inactive”. Moreover, in assay [6], the call was inactive.
`Nc1ccc(-c2ccc3ccccc3n2)cc1`: the Potency result in assay [1], in assay [8] and in assay [7] was “inactive” each time. The Potency in [5] and in assay [10] was 12.6 µM (active) throughout. Moreover, the result in [6] was inactive.
Take `NC(=Nc1ccccc1)NC(=O)c1nc(Cl)c(N)nc1N`: the Potency in assay [1] is 7.94 µM (active); in [3], 2.51 µM (active). For the same molecule, the Potency result in assay [5] was “inactive”. Also, the call in [6] was inactive.
In the case of `NOCC(=O)O`, the Potency result in [1], in [4] and in [5] was “inactive” in each case. Also, in assay [6], the molecule was called inactive.
For the molecule `Cc1nc(N=Nc2ccc(S(=O)(=O)O)cc2S(=O)(=O)O)c(COP(=O)(O)O)c(C=O)c1O`, the Potency result in assay [1] and in [4] was “inactive” in each case. Moreover, in assay [6], the call was inactive. Also, the Potency in assay [7] was 3.98 µM (active).
As for `COc1cc(N)c(Cl)cc1C(=O)OCCN1CCCCC1`, the Potency entry in assay [1] and in assay [3] was “inactive” throughout. The molecule was classed as inactive in assay [6].
Consider `Clc1nccc2c1ccc1ccccc12`, for which the Potency result in assay [1], in assay [3] and in assay [5] was “inactive” in each case. Moreover, the molecule was classed as inactive in [6].
As for `C=CCn1c(=O)c2c(nc(-c3ccc(S(=O)(=O)O)cc3)n2C)n(C)c1=O`, the Potency result in assay [1], in [3], in assay [4] and in assay [5] was “inactive” each time. Also, the result in assay [6] was inactive.

The record behind these values is PubChem BioAssay (NCATS).
